Assay outcomes from PubChem.
Most compounds without a hit are left out; they make up all but 21% or so of the library.
NS1 function inh = inhibitors of influenza NS1 protein function; Potency, µM (doses to about 46.1 µM), inactives show at the top dose activity, positive = more growth; 270,000 tested, 0.4% active; AID 2326; calls by dose curve; further: potency means the concentration at half of the fitted maximal effect; actives are rising curves; nearly all actives have a fitted effect of over 50% in size
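OD600 was taken as the measure of yeast growth restored by compound in an NS1-expressing S. cerevisiae strain. Cells had been washed out of glucose medium and diluted 1:100 into galactose -URA medium, pH 6.0.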
Sm TGR inh = S. mansoni TGR enzyme inhibition | purified TGR, DTNB reduction, TNB absorbance 405 nm | Potency, µM (series often up to 114 µM), inactives show at the top dose activity change, negative = inhibition, usual class: inhibitors | 360,000 tested, 3% active | AID 485364; further: potency means the concentration at half of the fitted maximal effect; on the % scale 0 is the no-effect control and ±100 the full control effect; nearly all actives have a fitted effect of over 60% in size
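First, TGR (20 nM dispensed) and NADPH were mixed with compound. Second, a 15 min room-temperature incubation followed. Third, further NADPH and then DTNB were added to start the reaction. Finally, TNB absorbance was monitored kinetically.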
Pf growth 96h = P. falciparum growth inhibition at 96 hour, primary screen for plastid delayed-death inhibitors; P. falciparum luciferase reporter growth, 96 h; Potency, µM (doses to about 28.7 µM), for the others: at the highest dose activity change, negative = inhibition, usual class: inhibitors; 320,000 tested, 6.9% active; AID 504834; further: potency means the concentration at half of the fitted maximal effect; on the % scale 0 is the no-effect control and ±100 the full control effect
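Erythrocytes infected with luciferase-expressing P. falciparum were dispensed at 2% hematocrit and 0.05% parasitemia (final), then incubated with compounds 96 hours at 37 C in 5% CO2. Luminescence after detection reagent addition reported growth.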
Shiga inhibitor = blocks Shiga toxin action in Vero cells; Vero cells, Shiga toxin protein synthesis inhibition reporter; inhibition, % at 38.7 µM; 290,000 tested, 9.2% active; AID 2315; in the data active means inhibition mostly above about 28%, no sharp cut-off; inactive means mostly below about 43%; further: 0% is about no effect
CHX counter = affects cycloheximide protein synthesis inhibition readout, counter-screen; max response, %; 300,000 tested, 12% active; AID 2314; cell reporter, cycloheximide protein synthesis inhibition counterscreen; in the data active means max response mostly above about 13%, no sharp cut-off; inactive means mostly below about 14%; further: read at 38.3 µM for the half of the compounds with a filed dose; 0% is about no effect
Pf growth 48h = P. falciparum growth inhibition at 48 hours (one generation). Potency, µM (series often up to 28.7 µM), for the others: at the top dose activity change, negative = inhibition, hits mostly inhibitors. AID 504832. P. falciparum luciferase growth in erythrocytes, 48 h. 310,000 tested, 5.9% active; further: potency means the concentration at half of the fitted maximal effect; on the % scale 0 is the no-effect control and ±100 the full control effect
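Read-out is firefly luciferase luminescence from an integrated reporter in P. falciparum, so falling signal marks reduced parasite growth. Infected erythrocytes were at 2% hematocrit and 0.1% parasitemia (final) in Albumax-supplemented RPMI 1640.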
Starred values were filed as active, the others as inactive; i = inactive; u = inconclusive; x = no result shown; + = active, no number; [ ] = another dose, or the depositor's remark. Unless noted, the call rests on the fitted dose curve; in most records, active means well fitted curve in the direction sought with a large enough effect; inconclusive means small, poorly fitted or top-dose-only effect, or another doubt; inactive means no such curve, though single readings can be large; an effect the other way counts as inactive or inconclusive.

SMILES	NS1 function inh	Sm TGR inh	Pf growth 96h	Shiga inhibitor	CHX counter	Pf growth 48h
CN1CCN(C(=O)c2cc3c(=O)n4ccccc4nc3s2)CC1	-1.2%	-4.3%	7.4%	48.7*	11.8*	38.3%
CN1CCN2c3ccccc3CC3(C(=O)N(C)C(=O)N(C)C3=O)C2C1 (centres undefined)	-0.5%	-4.9%	31.0%	-17.4	-2.2	28.0%
O=[N+]([O-])c1ccc(-n2cc(-c3ccccc3)nn2)cc1	1.8%	-19.1%	70.4%	11.4	14.4*	53.9%
O=S1(=O)c2ccccc2N(Cc2ccc(Cl)cc2F)c2ccccc21	x	-0.8%	x	x	x	x
CNC(=O)c1nn(-c2ccc(Cl)cc2)ccc1=O	10.3%	-5.0%	20.9%	15.7	0.7	-0.8%
COc1cccc(N/C(SC)=C(/C#N)C(=O)NCc2cccs2)c1	x	4.2%	16.4%	-0.4	9.6	8.5%
CCN1CCN(c2ccc(S(=O)(=O)N3CCCCC3)cc2NC(=O)Cc2ccc(Cl)c(Cl)c2)CC1	x	0.9%	10.4µM*	x	x	10.4µM*
Cc1cc(Cl)n2c(nc3ccccc32)c1C#N	x	3.16µM*	u	16.7	-2.4	8.28µM*
Cc1ccc(C(=O)N2CCC3(CC2)Oc2ccc(Cl)cc2C(=O)C32CC(c3ccccc3)=NO2)s1 (centres undefined)	5.1%	-20.3%	u	-5.2	-1.5	u
O=C(/C=C/c1ccc[nH]1)c1ccc(F)cc1	9.5%	x	u	72.1*	31.9*	9.9%
COc1ccc2c(c1)C(=NO)c1cc(OC)ccc1-2	-56.0%	-0.9%	x	21.7*	18.1*	14.5%
CC(C)c1ccccc1OCC(=O)Nc1cc(S(=O)(=O)N2CCOCC2)ccc1N1CCCC1	x	-4.4%	u	x	x	5.22µM*
COc1ccccc1NC(=O)C1CCN(S(=O)(=O)c2ccc3c(c2)NC(=O)C(C)S3)CC1 (centres undefined)	17.2%	-8.1%	u	-4.3	4.3	11.7µM*
Cc1cc(C)n2ncc(/C(N)=N/OC(=O)Nc3ccc(Cl)cc3)c2n1	-1.2%	25.0%	30.6%	48.0	20.2*	5.7%
CCc1ccc(NC(=S)N2CCCCCCC2)cc1	x	7.7%	116.4%	67.9*	55.8*	126.6%
COc1ccc(N2CCN(C(=O)c3cc4c(=O)n(Cc5cccs5)ccc4nc3C)CC2)cc1	x	-7.0%	x	x	x	x
O=C(CCC(=O)c1cccs1)Nc1nnc(C2CC2)s1	0.8%	5.1%	x	4.1	17.0*	-12.0%
CC(NC(=O)COC(=O)/C=C/c1ccc2c(c1)OCO2)c1ccccc1 (centres undefined)	x	-17.7%	0.5%	x	x	9.0%
CC(Sc1nc(=O)cc(N)n1CCc1ccccc1)C(=O)Nc1ccc(Cl)cc1 (centres undefined)	x	7.2%	x	x	x	x
CC(C)(C)OC(=O)NCCCC[C@H](NC(=O)c1nc[nH]c1C(=O)NCc1ccc(CNC(=O)OC(C)(C)C)cc1)C(=O)OC(C)(C)C	u	0.0%	11.7µM*	-0.5	2.0	u
Cn1cccc1/C=C1\SC(=S)N(Nc2ccccc2)C1=O	0.2%	-4.0%	1.2%	50.8*	37.1*	u
COc1cc(-c2nnc(SCC(=O)N(C)C3CCS(=O)(=O)C3)o2)cc(OC)c1OC (centres undefined)	x	0.9%	2.5%	-5.0	1.6	2.8%
COc1ccc(-c2cc(C(=O)N3CCN(c4ncccn4)CC3)c3ccccc3n2)c(OC)c1	-57.4%	7.4%	1.85µM*	18.2	-2.2	u
O=C(Nc1ccc2oc(-c3ccncc3)nc2c1)c1ccccc1F	-24.9%	-0.9%	u	62.6*	12.7	15.4%
COC(=O)c1ccccc1NC(=O)c1ccccc1SC	-5.5%	2.4%	u	3.7	1.9	-11.9%
SMILES	NS1 function inh	Sm TGR inh	Pf growth 96h	Shiga inhibitor	CHX counter	Pf growth 48h
CN(Cc1ccc(Cl)cc1Cl)C(=O)CNC(=O)c1ccc2c(c1)OCO2	x	-1.2%	11.7µM*	x	x	10.4µM*
COc1ccc(-c2cn[nH]c2-c2ccc(O)cc2O)cc1OC	-3.5%	3.5%	9.28µM*	-10.0	5.1	u
O=c1cnc2ccccc2n1Cc1ccc(Br)cc1	0.5%	-0.1%	18.1%	55.5*	17.8*	27.4%
Cc1cccc(-n2ncc3c(NCc4ccc5c(c4)OCO5)ncnc32)c1	-12.6%	-0.4%	-0.8%	97.3*	18.1*	0.3%
CSc1ccc(/C=N/Nc2cccc(C(=O)O)c2)cc1	x	19.0%	i	+	91.8*	482.7%
COc1cc(-c2ncc3ccccn23)cc(OC)c1OC	-1.6%	-1.5%	u	-9.8	-1.4	x
CCN(CC)S(=O)(=O)c1cccc(N=NC2=C(O)CCCC2=O)c1	7.1%	-3.9%	u	-14.1	-2.5	u
O=C(CNC(=O)c1ccc(Cl)cc1)N/N=C/C=C/c1ccccc1	10.1%	-15.8%	59.9%	5.8	-1.2	5.2%
COc1ccc(-c2cc(C(=O)N3CCN(c4ccccc4O)CC3)c3ccccc3n2)cc1	x	-17.4%	-114.3%	x	x	u
Cc1ccc(O)c(N=NC2=C(O)CC(C)(C)CC2=O)c1	-21.5%	-19.0%	u	56.0*	55.7*	u
COc1ccc(/C=C/C(=O)Oc2cccc(/C=N/NC(=O)Cc3ccc(Br)cc3)c2)cc1	1.1%	-5.8%	u	89.4*	48.6*	u
NC1=NC2(CCCCC2)N=C(Nc2ccc(F)cc2F)N1	u	-14.7%	3.7µM*	-11.7	-1.9	u
COc1ccc(S(=O)(=O)Cc2ccc(C(=O)N3CCOCC3)o2)cc1	-1.5%	28.2µM*	u	6.2	-0.6	6.4%
Cc1cccc(NC(=O)CSc2nnc3scc(-c4ccccc4)n23)c1	x	6.1%	x	x	x	x
CCOc1ccccc1OCC(=O)Nc1cc(S(=O)(=O)N2CCCCC2)ccc1N1CCN(CC)CC1	x	4.4%	3.29µM*	x	x	10.4µM*
COc1ccc(N2CC(C(=O)NC3CCCCC3)CC2=O)cc1 (centres undefined)	-6.7%	-9.0%	31.3%	2.0	-9.1	28.9%
COc1ccc(OCCN(C)CC(=O)Nc2c(C)cccc2C)cc1	0.0%	-20.1%	3.4%	-14.6	-3.4	-12.4%[0.00184 µM]
COc1ccc(NC(=S)N(CCCN2CCC(C)CC2)Cc2cccs2)cc1	x	2.6%	5.86µM*	1.6	2.2	0.0%
Cc1ccc(N(C(=O)c2csnn2)C(C(=O)NCc2ccccc2)c2cccnc2)cc1 (centres undefined)	6.6%	19.9%	19.6%	-7.4	4.5	u
COc1ccc(C2CC(=O)c3cnc(NC(=O)c4ccco4)nc3C2)cc1 (centres undefined)	14.6%	-14.5%	27.7%	3.7	5.0	6.3%
CCOC(=O)c1cccc(NC(=O)c2ccc(N(C)C)cc2)c1	6.6%	-7.4%	30.9%	108.3*	67.9*	161.5%
